# PubChem BioAssay
# Activity calls are given as the source filed them. Unless noted, how the calls were made is not given here.
# What was measured:
# [1] = tested on: Wnt5a (protein binding on small-molecule microarray); experiment: small molecules binding Wnt5a protein – biophysical, small-molecule microarray, 635/667 nm fluorescence, primary screen (AID 1142); settings: 635 nm fluorescence, higher = more signal;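 further: fluorescence read at 667 nm with signal to noise per printed feature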
# [2] = ATP-based viability of Huh7 replicon cells – cell-based, CellTiter-Glo luminescence, basal, 48 h, cytotoxicity control for HCV replication inhibitor project, primary screen (AID 1143); settings: higher = more signal, called active from +8 up or from −8 down;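 further: Huh7 hepatoma cells carrying a hepatitis C replication reporter with no stimulus; test concentration not given here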
# [3] = Pseudomonas biofilm growth suppression – PAO1 strain, BacTiter-Glo luminescence, LB-PBS, primary screen (AID 1144); settings: P. aeruginosa PAO1 biofilm, 12 h, higher = more signal
# [4] = basal CRE-LacZ reporter activity in PC12 – cell-based, unstimulated, primary screen (AID 1145); settings: no forskolin, luminescence, 4.5 h, higher = more signal, called active from +8 up or from −8 down
# [5] = forskolin-driven CRE-LacZ activity in PC12 – cell-based, CRE-LacZ reporter, forskolin-stimulated, primary screen (AID 1146); settings: luminescence, 4.5 h, higher = more signal, called active from +8 up or from −8 down;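 further: PC12 cells with 6xCRE LacZ reporter stimulated by forskolin 10 µM; beta-galactosidase reporter signal reflecting CREB driven transcription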
# [6] = molecular target: Streptavidin (Streptomyces avidinii) (UniProt P22629); experiment: compounds binding control protein streptavidin – biophysical, small-molecule microarray, 635/667 nm fluorescence, artefact control for SMM compound annotation, primary screen (AID 1147); settings: higher = more signal;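 further: signal reflects streptavidin binding to arrayed compounds as a control protein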
# Sequence of Streptavidin (Streptomyces avidinii) (P22629 whole entry, looked up): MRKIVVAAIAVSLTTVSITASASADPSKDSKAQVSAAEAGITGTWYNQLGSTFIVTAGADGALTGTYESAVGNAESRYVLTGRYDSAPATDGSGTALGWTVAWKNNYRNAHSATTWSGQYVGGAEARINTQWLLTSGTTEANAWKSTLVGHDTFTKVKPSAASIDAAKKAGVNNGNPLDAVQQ
# [7] = probe aInhba binding on compound microarray – biochemical, small-molecule microarray, 635/667 nm fluorescence, primary screen (AID 1148); settings: higher = more signal;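 further: score merges 667nm spot fluorescence with signal-to-noise for antibody binding to printed compounds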
# Torsin-1A (Homo sapiens) [8] = molecular target: Torsin-1A (Homo sapiens) (UniProt O14656); experiment: TOR1A wild-type binding on microarray – cell lysate, small-molecule microarray, lysate, 635/667 nm, primary screen (AID 1149); settings: COS7 hTOR1A-WT lysate, 635 nm fluorescence, higher = more signal
# Sequence of Torsin-1A (Homo sapiens) (O14656 whole entry, looked up): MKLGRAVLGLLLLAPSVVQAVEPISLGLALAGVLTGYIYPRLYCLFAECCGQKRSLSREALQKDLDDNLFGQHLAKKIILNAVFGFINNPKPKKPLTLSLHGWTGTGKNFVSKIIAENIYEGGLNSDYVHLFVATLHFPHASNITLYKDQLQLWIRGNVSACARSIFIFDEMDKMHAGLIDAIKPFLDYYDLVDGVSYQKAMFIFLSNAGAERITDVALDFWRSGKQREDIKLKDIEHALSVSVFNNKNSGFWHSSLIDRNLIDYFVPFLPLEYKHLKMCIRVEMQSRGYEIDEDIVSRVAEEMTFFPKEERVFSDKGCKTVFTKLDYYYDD
# Torsin-1A (Homo sapiens) [9] = molecular target: Torsin-1A (Homo sapiens) (UniProt O14656); experiment: torsin A mutant lysate binding on microarrays – cell lysate, small-molecule microarray, COS7 lysate, 635/667 nm fluorescence, primary screen (AID 1150); settings: COS7 hTOR1A mutant lysate, 635 nm fluorescence, higher = more signal;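 further: score pools 667 nm emission and signal to noise measuring lysate protein binding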
# [10] = tested on: Sonic hedgehog protein (Shh); experiment: Sonic hedgehog microarray binding compounds – biochemical, small-molecule microarray, 635/667 nm fluorescence, primary screen (AID 1151); settings: 635 nm fluorescence, higher = more signal;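 further: Shh protein binding to compounds spotted on small-molecule microarray slides; score combines spot fluorescence intensity with signal-to-noise across triplicate slides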
# [11] = optical density shifts of acrAB sulA E. coli – strain DRC41, OD650, 48 h, E. coli filamentation inducer project, primary screen (AID 1152); settings: higher = more signal, called active from +8 up or from −8 down;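 further: E. coli MC1000 strain DRC41 lacking acrAB efflux pump and sulA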
# [12] = probe aLefty1 binding on compound microarray – biochemical, small-molecule microarray, 635/667 nm fluorescence, primary screen (AID 1153); settings: higher = more signal;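 further: score merges spot fluorescence with signal-to-noise ratio from the scanned slide images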
# [13] = plasmodial surface anion channel blockers, osmotic lysis – cell-based, P. falciparum Indochina, OD700, 1 h, primary screen (AID 1154); settings: P. falciparum Indochina infected RBC osmotic lysis, higher = more signal, called active from +8 up or from −8 down
# [14] = plasmodial surface anion channel blockers, osmotic lysis – cell-based, P. falciparum Indochina, OD700, 2 h, primary screen (AID 1155);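 further: lysis reports solute entry through the parasite surface anion channel PSAC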; settings: P. falciparum Indochina infected erythrocytes, higher = more signal, called active from +8 up or from −8 down
# [15] = changes in parasitized red cell lysis, either direction – P. falciparum Indochina, OD700, 3 h, PSAC antagonist project, primary screen (AID 1156); settings: P. falciparum-infected erythrocytes, osmotic lysis, higher = more signal, called active from +8 up or from −8 down
# [16] = plasmodial surface anion channel blockers, osmotic lysis – cell-based, P. falciparum Indochina, OD700, 18 h, primary screen (AID 1157); settings: P. falciparum Indochina infected erythrocytes, osmotic lysis OD700, 18 h; higher = more signal, called active from +8 up or from −8 down
# [17] = S6 kinase pathway phospho-S6 level changes – cell-based, A549, cytoblot, luminescence, serum-stimulated, primary screen (AID 1158); settings: 5 h, higher = more signal;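 further: serum-stimulated A549 lung adenocarcinoma cells; signal is phosphorylated S6 detected by cytoblot immunostaining with HRP secondary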
# [18] = molecular target: NADPH oxidase 2 (Homo sapiens) (UniProt P04839); experiment: compounds shifting NOX2 Amplex Red fluorescence – cell-based, HEK293-NOX2, PMA-stimulated, NOX inhibitor project, primary screen (AID 1159); settings: 45 min, higher = more signal, called active from +8 up or from −8 down; further: test concentration not given here
# Sequence of NADPH oxidase 2 (Homo sapiens) (P04839 whole entry, looked up): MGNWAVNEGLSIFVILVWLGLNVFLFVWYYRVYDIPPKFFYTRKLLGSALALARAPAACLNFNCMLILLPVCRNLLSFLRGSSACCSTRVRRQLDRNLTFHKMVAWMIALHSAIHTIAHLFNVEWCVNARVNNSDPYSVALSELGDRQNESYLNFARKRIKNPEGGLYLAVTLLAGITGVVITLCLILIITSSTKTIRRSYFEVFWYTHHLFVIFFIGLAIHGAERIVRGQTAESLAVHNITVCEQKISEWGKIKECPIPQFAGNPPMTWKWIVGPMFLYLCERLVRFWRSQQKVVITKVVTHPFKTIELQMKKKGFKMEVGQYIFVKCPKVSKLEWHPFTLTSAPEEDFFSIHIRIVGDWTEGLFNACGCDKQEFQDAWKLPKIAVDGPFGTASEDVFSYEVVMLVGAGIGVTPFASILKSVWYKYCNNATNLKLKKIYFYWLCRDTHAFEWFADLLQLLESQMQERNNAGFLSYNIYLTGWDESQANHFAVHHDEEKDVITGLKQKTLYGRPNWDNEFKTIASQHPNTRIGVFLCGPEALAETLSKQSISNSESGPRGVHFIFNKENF
# [19] = molecular target: NADPH oxidase 4 (Homo sapiens) (UniProt Q9NPH5); experiment: compounds shifting NOX4 Amplex Red fluorescence – cell-based, HEK293-NOX4, tetracycline-induced, NOX inhibitor project, primary screen (AID 1160); settings: HEK293-NOX4, Amplex Red H2O2 fluorescence, 45 min; higher = more signal, called active from +8 up or from −8 down
# Sequence of NADPH oxidase 4 (Homo sapiens) (Q9NPH5 whole entry, looked up): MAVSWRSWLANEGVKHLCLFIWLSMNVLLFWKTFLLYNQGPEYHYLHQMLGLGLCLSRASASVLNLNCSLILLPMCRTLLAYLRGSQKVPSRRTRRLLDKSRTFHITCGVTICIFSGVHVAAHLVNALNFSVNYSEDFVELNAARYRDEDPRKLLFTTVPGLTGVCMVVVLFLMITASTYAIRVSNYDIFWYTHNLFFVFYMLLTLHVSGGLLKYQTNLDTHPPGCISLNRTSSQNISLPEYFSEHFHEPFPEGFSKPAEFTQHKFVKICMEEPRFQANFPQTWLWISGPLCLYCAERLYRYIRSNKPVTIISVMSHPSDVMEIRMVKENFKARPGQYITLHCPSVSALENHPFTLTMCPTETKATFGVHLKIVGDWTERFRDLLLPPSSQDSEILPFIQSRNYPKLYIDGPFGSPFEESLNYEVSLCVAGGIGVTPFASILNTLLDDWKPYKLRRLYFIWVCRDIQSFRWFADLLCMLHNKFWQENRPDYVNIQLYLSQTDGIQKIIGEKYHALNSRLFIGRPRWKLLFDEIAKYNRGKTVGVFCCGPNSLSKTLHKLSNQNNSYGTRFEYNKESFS
# [20] = molecular target: NADPH oxidase 5 (Homo sapiens) (UniProt Q96PH1); experiment: compounds shifting NOX5 Amplex Red fluorescence – cell-based, HEK293-NOX5, NOX inhibitor project, primary screen (AID 1161); settings: HEK293-NOX5, ionomycin, 45 min, higher = more signal
# Sequence of NADPH oxidase 5 (Homo sapiens) (Q96PH1 whole entry, looked up): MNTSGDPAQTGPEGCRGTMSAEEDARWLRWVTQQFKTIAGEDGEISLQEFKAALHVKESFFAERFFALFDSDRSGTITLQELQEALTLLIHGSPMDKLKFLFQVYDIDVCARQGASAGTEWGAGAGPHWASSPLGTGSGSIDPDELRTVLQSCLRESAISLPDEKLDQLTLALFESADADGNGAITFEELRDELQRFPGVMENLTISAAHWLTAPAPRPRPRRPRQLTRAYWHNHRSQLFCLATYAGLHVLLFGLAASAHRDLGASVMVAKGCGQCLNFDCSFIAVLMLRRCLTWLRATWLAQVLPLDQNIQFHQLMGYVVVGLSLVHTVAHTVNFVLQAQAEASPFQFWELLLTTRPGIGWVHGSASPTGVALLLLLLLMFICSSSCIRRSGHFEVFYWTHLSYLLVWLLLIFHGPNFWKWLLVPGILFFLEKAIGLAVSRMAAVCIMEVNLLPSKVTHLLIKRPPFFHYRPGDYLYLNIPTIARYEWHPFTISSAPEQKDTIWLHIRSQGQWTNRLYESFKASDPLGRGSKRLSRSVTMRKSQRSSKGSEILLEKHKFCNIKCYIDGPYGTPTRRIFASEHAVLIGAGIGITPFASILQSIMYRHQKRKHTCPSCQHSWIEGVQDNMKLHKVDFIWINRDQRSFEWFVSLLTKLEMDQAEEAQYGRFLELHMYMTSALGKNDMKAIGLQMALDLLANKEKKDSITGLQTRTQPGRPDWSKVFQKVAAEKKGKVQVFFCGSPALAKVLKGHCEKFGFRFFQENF
SMILES,composite z-score [1],z-score [2],z-score [3],z-score [4],z-score [5],composite z-score [6],composite z-score [7],composite z-score (Torsin-1A (Homo sapiens) [8]),composite z-score (Torsin-1A (Homo sapiens) [9]),composite z-score [10],z-score [11],composite z-score [12],z-score [13],z-score [14],z-score [15],z-score [16],z-score [17],z-score [18],z-score [19],z-score [20]
COc1ccc([Si](C)(C)[C@H]2[C@H](CCn3cc([C@H](O)c4ccccc4)nn3)O[C@@]3(C(=O)N(Cc4ccc(N5CCOC5=O)cc4)c4ccccc43)[C@@H]2C)cc1,-0.271,-1.3 (inactive),-0.434 (inactive),0.804 (inactive),-0.889 (inactive),-0.303,-0.208,-0.995,-1.35,-0.25,-0.0796 (inactive),-0.147,31.9 (active),31.7 (active),1.99 (inactive),3.2 (inactive),-0.532,0.308 (inactive),2.85 (inactive),2.08
COCCCNC(=O)[C@@]1(Sc2ccc(C)cc2)CC(=O)N(C2Cc3ccccc3C2)[C@@H]1c1ccc(CO)cc1I,-0.572,-0.712 (inactive),-0.141 (inactive),0.0909 (inactive),0.555 (inactive),-0.962,-0.157,-0.475,-1.29,-0.59,-0.713 (inactive),-0.0366,4.51 (inactive),0.427 (inactive),-0.23 (inactive),-0.0133 (inactive),0.224,2.2 (inactive),-1.15 (inactive),1.23
CC(=O)n1cc(C(O)C2C=CC3C(=O)N(c4ccccc4)C(=O)C3N2Nc2ccccc2)c2ccccc21 (stereo not given),0.689,-3.34 (inactive),-0.504 (inactive),0.436 (inactive),-0.507 (inactive),0.862,0.426,0.14,1.08,0.497,-1.45 (inactive),0.681,20.1 (active),2.76 (inactive),1.12 (inactive),-0.568 (inactive),1.32,-3.07 (inactive),-4.86 (inactive),-4.68
COCCCNC(=O)[C@@H]1c2ccccc2C(=O)N(Cc2ccccc2C(F)(F)F)[C@H]1c1ccc(CO)cc1,0.143,0.442 (inactive),0.309 (inactive),-0.385 (inactive),-1.45 (inactive),-0.194,0.0536,0.285,0.331,0.23,0.938 (inactive),-0.198,1.14 (inactive),0.165 (inactive),0.0034 (inactive),-0.0633 (inactive),0.0987,-0.214 (inactive),0.732 (inactive),0.498
C[n+]1ccc(CCCO)cc1,0.749,-0.0513 (inactive),-0.601 (inactive),0.182 (inactive),0.58 (inactive),-0.902,0.196,-0.653,-0.0965,2.16,-0.885 (inactive),0.33,0.599 (inactive),-0.0234 (inactive),1.87 (inactive),0.131 (inactive),-0.283,0.176 (inactive),-0.435 (inactive),-1.72
COCCOC(=O)N1C(=O)[C@@]2(c3cc(C#CC4(O)CCCCCC4)ccc31)[C@H](C(=O)N1CCCCCCC1)[C@H]1C(=O)O[C@H](c3ccccc3)[C@H](c3ccccc3)N1[C@@H]2c1ccc(OCCO)cc1,1.19,-3.66 (inactive),0.629 (inactive),0.623 (inactive),-0.532 (inactive),2.63,1.85,1.25,1.8,2.17,1.08 (inactive),2.64,5.11 (inactive),2.64 (inactive),0.539 (inactive),1.27 (inactive),-0.108,0.738 (inactive),0.507 (inactive),1.36
C=C(COC)/C(=C/C[C@@H](OC(=O)c1ccncc1)c1ccc(OCCO)cc1)c1cnc2ccccc2c1,0.884,-3.25 (inactive),-1.28 (inactive),7.95 (inactive),0.34 (inactive),2.13,0.0419,0.77,0.327,2.09,0.634 (inactive),0.497,23.1 (active),5.56 (inactive),1.59 (inactive),1.19 (inactive),-0.0567,-1.17 (inactive),-0.596 (inactive),-1.84
O=C(CCCCCCC(=O)Nc1ccccc1)N/N=C/c1ccccc1,-0.343,0.0796 (inactive),0.99 (inactive),5.11 (inactive),0.0631 (inactive),-0.184,0.0074,0.577,0.146,0.0351,-0.362 (inactive),-0.24,24 (active),10.9 (active),0.0998 (inactive),0.992 (inactive),-0.0886,-0.3 (inactive),-0.0411 (inactive),-0.185
CCCC[C@@H]1C[C@H]1[C@@H](NC(=O)c1ccccc1)c1ccc(Cl)cc1,-0.546,-2.6 (inactive),0.173 (inactive),0.197 (inactive),0.699 (inactive),-1.33,-0.322,4.37,-0.539,-1.34,-2.41 (inactive),0.233,1.72 (inactive),0.589 (inactive),-0.573 (inactive),0.839 (inactive),-0.584,-0.093 (inactive),-0.505 (inactive),1.86
